# Bioassay records (PubChem)
# An excerpt weighted towards active compounds, which were near 19% of everything screened.
# DT40 TDP1 no CPT: qHTS for Inhibitors of human tyrosyl-DNA phosphodiesterase 1 (TDP1): qHTS in cells in absence of CPT. DT40 Tdp1-/- hTDP1 cells, no CPT, ATP luminescence, 48 h. Potency, µM (series often up to 46.2 µM), inactives show at the highest dose activity change, negative = growth inhibition, most hits filed as inhibitors. 15% of 420,000 active; further: potency means the concentration at half of the fitted maximal effect; nearly all actives have a fitted effect of over 55% in size
#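 Compound effects on proliferation are scored in DT40 Tdp1-/-;hTDP1 cells in the absence of CPT. ATP levels (CellTiter-Glo luminescence) are recorded after a ≥48 hr, 37 °C incubation.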
# uPA generation: cell surface uPA generation inhibition; Potency, µM (titrated, usually from 38.3 µM), without a hit: at the top dose activity change, negative = inhibition, usual class: inhibitors; 0.31% of 330,000 active; cell surface uPA generation assay, qHTS; active means well fitted inhibition curve with a large enough effect; inconclusive means small, poorly fitted or top-dose-only effect; inactive means no such curve, though single readings can be large or run the other way; tested in mouse RAW 264.7 cells; further: potency means the concentration at half of the fitted maximal effect; nearly all actives have a fitted effect of over 55% in size
# TDP1 cell CPT: DT40-hTDP1 cell growth loss with CPT | Potency, µM (doses to about 46.2 µM), for the others: at the highest dose activity change, negative = growth inhibition, hits mostly inhibitors | chicken DT40 Tdp1-/-;hTDP1 cells + 20 nM CPT, ATP luminescence, 48 h | 12% of 420,000 active | AID 686979; further: potency means the concentration at half of the fitted maximal effect; nearly all actives have a fitted effect of over 55% in size
#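 Chicken DT40 Tdp1-/- cells complemented with human TDP1, 400 cells/well, exposed to compounds plus 20 nM camptothecin for at least 48 h at 37 C; viability read as ATP content by CellTiter-Glo luminescence.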
# HT1080 IDH1KD tx: kills HT-1080 cells with IDH1 knockdown; Potency, µM (doses to about 46.1 µM), without a hit: at the highest dose activity, negative = toxicity, usual class: cytotoxic; AID 686971; HT-1080 IDH1 knockdown viability, ATP luminescence, 48 h; 2% of 360,000 active;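 further: potency means the concentration at half of the fitted maximal effect; 0% = DMSO wells and -100% = cell-free medium wells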
#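 HT-1080-IDH1KD cells (IDH1 knocked down), 750/well in RPMI with 5% FBS, treated with compound 48 h at 37 degrees C. Viability by CellTiter-Glo luminescence, normalised to DMSO and no-cell wells; concentration-response curves classed.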
# IL-1B inflam inh: inhibitors of inflammasome signaling (IL-1 beta secretion) | THP-1 LPS/ATP IL-1B secretion, AlphaLISA, 16 h; stronger effect = lower value | activity change, % at 57.5 µM | 4.7% of 360,000 active | AID 743279; in the data active means activity change below about -50%; inconclusive means mostly about -30% to -49%
#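 THP-1 cells pretreated 1 hr with compounds (up to 57.5 uM final), then stimulated with LPS (250 ng/mL final) plus ATP (1.25 mM final); secreted IL-1B measured by AlphaLISA after 16 hr, decreased signal indicating inhibition.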
# HT1080-NT tox: kills 2HG-producing HT-1080-NT fibrosarcoma cells; Potency, µM (series often up to 46.1 µM), for inactives: at the top dose activity, negative = less viability, hits mostly cytotoxic; HT-1080-NT fibrosarcoma viability, CellTiter-Glo ATP luminescence, 48 h; 1.6% of 360,000 active;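 further: NT is the 2HG producing partner of a matched IDH1 knockdown line; potency means the concentration at half of the fitted maximal effect; 0% = DMSO-treated cells and -100% = media-only wells without cells; nearly all actives have a fitted effect of over 55% in size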
#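 A 48-hour cytotoxicity screen used HT-1080-NT cells plated 2 hours before compound delivery. ATP-based CellTiter-Glo luminescence measured viability, normalized to DMSO and no-cell controls.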
# Numbers without * were called inactive; u = inconclusive; x = no result shown; [ ] = remark or other dose. Unless noted, the call rests on the fitted dose curve; in most records, active means well fitted curve in the direction sought with a large enough effect; inconclusive means small, poorly fitted or top-dose-only effect, or another doubt; inactive means no such curve, though single readings can be large; an effect the other way counts as inactive or inconclusive. Unless noted, on the % scale 0 is the no-effect control and ±100 the full control effect.
SMILES,DT40 TDP1 no CPT,uPA generation,TDP1 cell CPT,HT1080 IDH1KD tx,IL-1B inflam inh,HT1080-NT tox
O=C(Cn1nc(-c2ccccc2)ccc1=O)N1CCC2(CC1)OCCO2,10%,-2%,-10%,12%,15,7%
FC(F)(F)c1cccc(C2NCc3ccccc3-n3cccc32)c1 (stereo not given),u,-1%,-21%,u,-88*,-30%
CCOC(=O)C1=C[C@@H](OC(CC)CC)[C@H](NC(C)=O)[C@@H](N)C1,-16%,x,-3%,x,x,x
O=C1NC(=O)C(=Cc2ccc(-c3ccc(F)cc3O)o2)C(=O)N1,u,-10%,u,u,-77*,u
S=C(SSC(=S)N1CCCCC1)N1CCCCC1,0.94µM*,x,0.75µM*,x,x,x
Cc1ccc(-n2nc(C)cc2NC(=O)COc2cc(C)cc3oc(=O)c4c(c23)CCC4)cc1,29µM*,x,u,-20%,-2,-6%
C/C(=N\N1CCCCCC1)c1c(O)n(-c2ccc(Cl)cc2)c(=O)[nH]c1=O,21µM*,2%,u,16%,15,u
Cc1ccc(CN2C(=O)CN=C(c3ccccc3)c3ccccc32)cc1,u,2%,-25%,1%,-8,8%
COc1cc(CC(C)N)c(OC)cc1I (stereo not given),u,-1%,-24%,-21%,u,-8%
CCOC(=O)Nc1ccc2c(c1)N(C(=O)CN(C)C)c1ccccc1CC2,u,0%,u,-5%,-4,-5%
COc1cc2c(cc1OC)-c1c(OC)c(OC)c(CO)c3c1C(C2)N(C)CC3 (stereo not given),-13%,x,4%,x,x,x
COC(=O)c1ccc(Cl)c(NC(=O)CN2CCN(Cc3ccccc3)CC2)c1,u,-2%,2%,-9%[9.24 µM],5,2%
CCCCCn1c(=O)c(C(=O)Nc2ccccc2C)c(O)c2ccccc21,2%,2%,21%,9%,20,18%
N#Cc1ccc(CN2CCC3(CC2)CCN(C(=O)Oc2ccccc2)CC3)cc1,-21%,x,-1%,x,x,x
Cc1ccc(-n2c(/C=C/c3ccccc3)nc3ccccc3c2=O)cc1Cl,23µM*,x,u,x,x,x
Cc1ccccc1-c1nc(CN2C(=O)CN=C(c3ccccc3)c3ccccc32)c(C)o1,-78%,x,u,x,x,x
COc1ccccc1N1CCN(Cc2ccccc2)CC1,-25%,0%,-1%,5%,14,2%
CCC1CN1P(=S)(N1CC1CC)N1CC1CC (stereo not given),u,3%,u,-1%,7,-1%
O=C(N/N=C/c1c(O)n(CCC2=CCCCC2)c(=O)[nH]c1=O)c1ccccc1,21µM*,0%,u,u,41,-25%
O=C(O)c1[nH]c(=O)[nH]c(=O)c1F,12µM*,-12%,12µM*,u,33,-12%
COc1cc2cc(C(=O)N3CC(COS(C)(=O)=O)c4ccc(O)cc43)[nH]c2c(OC)c1OC (stereo not given),-104%,-8%,-102%,0.13µM*,-99*,2.9µM*
CC[C@]12c3[nH]c4cc(-c5ccco5)ccc4c3CCN1C(=O)[C@@H](CC(=O)NC/C=C(\C)CCC=C(C)C)C[C@@H]2C(=O)N1CCN(C(=O)c2ccco2)CC1,21µM*,u,u,u,u,-20%
CC(C)=CCc1c(O)cc2c(c1O)C(=O)CC(c1ccc(O)cc1)O2 (stereo not given),23µM*,-8%,16µM*,1%,26,0%
Cc1cccc(OP(=O)(Nc2cccnc2)Oc2cccc(C)c2)c1,u,3%,u,1%,-23,-1%
Cc1ccccc1-n1nc(C)c2c1NC(=O)CSC2c1ccc(N(C)C)cc1 (stereo not given),18µM*,x,u,x,x,x
SMILES,DT40 TDP1 no CPT,uPA generation,TDP1 cell CPT,HT1080 IDH1KD tx,IL-1B inflam inh,HT1080-NT tox
Cc1nnc(NC(=O)c2cccn(Cc3ccccc3F)c2=O)s1,-1%,x,3%,x,x,x
CCOc1ccc2nc(NC(=O)c3cccn(Cc4ccc(Cl)cc4)c3=O)sc2c1,0%,x,0%,x,x,x
NC1(C(=O)O)CCCc2ccc(N(CCCl)CCCl)cc21 (stereo not given),2.3µM*,-9%,1.6µM*,-5%,14,2%
Cc1cccc(C)c1-n1nnnc1C(c1cccc2ccccc12)N1CCC2(CC1)C(=O)NCN2c1ccccc1 (stereo not given),12µM*,x,18µM*,0%,6,4%
COc1cccc(-n2c(-c3ccoc3)nc3ccccc3c2=O)c1,u,x,u,1%,3,5%
Oc1c(Br)cc(-c2ccccc2)cc1Br,-23%,1%,-10%,1%,-9,-1%
CCOC(=O)C1(c2ccccc2)CCN(CCC(=O)Nc2cccc(Br)c2)CC1,u,-6%,u,23µM*,-101*,18µM*
CCOC(=O)COc1ccc2c(c1)c(C(C)=O)c(C)n2Cc1ccccc1,-13%,-2%,-1%,1%,12,6%
O=C(Nc1ccc(F)c([N+](=O)[O-])c1)N1C[C@H]2C[C@@H](C1)c1cccc(=O)n1C2,20%,4%,-30%,4%,-27,1%
Cc1cc(OCC(=O)N2CCC(C(N)=O)CC2)c2c3c(c(=O)oc2c1)CCCC3,-27%,10%,23µM*,2%,4,1%
C[n+]1c2ccccc2nc2ccc(NCCO)cc21,10µM*,-6%,18µM*,-20%,-10,-12%
COc1ccccc1C1C([N+](=O)[O-])=C(N)Oc2c1c(=O)oc1ccccc21 (stereo not given),0%,3%,23%,2%,-17,3%
COc1ccc(-c2nn(CCC#N)cc2C(=O)NCc2ccccc2)cc1OC,-11%,5%,-18%,8%,8,6%
O=C1CN(C(=O)COC(=O)Cc2ccccc2)c2ccccc2N1,u,2%,u,11%,21,2%
c1ccc(Cn2ccnc2)cc1,-11%,-12%,7%,1%,37,-4%
